Shown are actives, neighbours in structure and some others; about 21% of the full set was active somewhere.
Shiga inhibitor: Shiga toxin inhibition | Vero cells, Shiga toxin protein synthesis inhibition reporter | AID 2315 | inhibition, % at 38.7 µM | 290,000 compounds, 9.2% hits; in the data active means inhibition mostly above about 28%, no sharp cut-off; inactive means mostly below about 43%; further: 0% is about no effect
Pf growth 48h: inhibits P. falciparum growth in the first generation, 48 h; P. falciparum luciferase growth in erythrocytes, 48 h; Potency, µM (titrated, usually from 28.7 µM), inactives show at the top dose activity change, negative = inhibition, hits mostly inhibitors; 310,000 compounds, 5.9% hits; further: potency means the concentration at half of the fitted maximal effect; on the % scale 0 is the no-effect control and ±100 the full control effect
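Growth was read as firefly luciferase luminescence after a 48 h, 37 C, 5% CO2 exposure of compounds to reporter-bearing P. falciparum cultures (0.1% parasitemia, 2% hematocrit final) in Albumax-supplemented RPMI 1640.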
FBPA Giardia inh: Giardia lamblia aldolase inhibition; purified Giardia FBPA; Potency, µM (doses to about 59.6 µM), without a hit: at the top dose activity, negative = inhibition, usual class: inhibitors; 290,000 compounds, 0.71% hits; A8B2U2; further: potency means the concentration at half of the fitted maximal effect; on the % scale 0 is the no-effect control and ±100 the full control effect; nearly all actives have a fitted effect of over 55% in size
Target sequence (A8B2U2 whole entry, looked up): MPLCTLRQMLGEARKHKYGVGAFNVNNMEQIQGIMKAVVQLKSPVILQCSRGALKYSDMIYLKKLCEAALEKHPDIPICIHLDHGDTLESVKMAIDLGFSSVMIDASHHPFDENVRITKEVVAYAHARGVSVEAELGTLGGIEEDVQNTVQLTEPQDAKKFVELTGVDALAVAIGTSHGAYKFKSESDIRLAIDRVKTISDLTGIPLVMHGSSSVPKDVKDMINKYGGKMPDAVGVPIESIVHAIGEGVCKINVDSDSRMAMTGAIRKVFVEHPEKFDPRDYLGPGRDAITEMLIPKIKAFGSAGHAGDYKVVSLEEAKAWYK
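Giardia FBPA (40 nM reagent) was preincubated 10 min at RT with compound (up to 57.5 uM final), then substrate plus GAPDH/TPI/NAD/arsenate coupling system with diaphorase/resazurin was added; resorufin fluorescence (525/598 nm) was read after 20 min.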
Pf growth 96h: inhibits malaria parasite growth, 96 h; P. falciparum luciferase reporter growth, 96 h; Potency, µM (series often up to 28.7 µM), for inactives: at the highest dose activity change, negative = inhibition, usual class: inhibitors; 320,000 compounds, 6.9% hits; further: potency means the concentration at half of the fitted maximal effect; on the % scale 0 is the no-effect control and ±100 the full control effect
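Plates of compound plus infected erythrocytes (2% hematocrit, 0.05% parasitemia final) incubate 96 hours, 37 C, 5% CO2. Detection reagent added; reduced luminescence from the parasites' luciferase reporter flags inhibition.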
NS1 inh: influenza NS1 inhibition. 270,000 compounds, 0.4% hits. Potency, µM (doses to about 46.1 µM), without a hit: at the highest dose activity, positive = more growth. AID 2326; calls by dose curve; further: potency means the concentration at half of the fitted maximal effect; actives are rising curves; nearly all actives have a fitted effect of over 50% in size
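In this qHTS, NS1 from influenza A is expressed in budding yeast, where it slows growth. Cells are switched from glucose to 2% galactose medium (pH 6.0, -URA), treated with compound, and growth recovery is read at OD600.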
Cycloheximide cs: counter-screen for Shiga toxin inhibitors: cycloheximide protein synthesis inhibition; cell reporter, cycloheximide protein synthesis inhibition counterscreen; max response, %; 300,000 compounds, 12% hits; AID 2314; in the data active means max response mostly above about 13%, no sharp cut-off; inactive means mostly below about 14%; further: read at 38.3 µM for the half of the compounds with a filed dose; 0% is about no effect
* = called active by the depositor; u = inconclusive; x = no result shown; [ ] = dose if it differs, or a comment. Unless noted, the call rests on the fitted dose curve; in most records, active means well fitted curve in the direction sought with a large enough effect; inconclusive means small, poorly fitted or top-dose-only effect, or another doubt; inactive means no such curve, though single readings can be large; an effect the other way counts as inactive or inconclusive.

SMILES	Shiga inhibitor	Pf growth 48h	FBPA Giardia inh	Pf growth 96h	NS1 inh	Cycloheximide cs
Cc1cccc(NC(=O)COc2coc(CN3CCN(c4ccccc4)CC3)cc2=O)c1	x	9.3µM*	x	u	x	x
O=C(OCN1C(=O)c2ccccc2C1=O)c1ccc(Cl)nc1	-14	28%	17%	1%	-3%	-3
O=C(NC1CCCCC1)Oc1cc2oc(=O)sc2cc1Cl	34	7%	-17%	u	-56%	16*
CCCCC(=O)Nc1cccc(-c2nc3ncccc3o2)c1	33	u	3%	12µM*	-23%	7
CCCOc1ccc(C(=O)CCNc2ccc(C)c(Cl)c2)cc1	-11	43%	0%	68%	8%	-3
Cc1ccccc1C(=O)O/N=C(\c1ccccc1)c1ccccn1	-4	-4%	-3%	17%	-27%	8
CCOc1ccc(NC2OC(C)C(O)C(O)C2O)c([N+](=O)[O-])c1 (configuration not stated)	-15	43%	1%	u	3%	-8
O=C(Nc1ccccc1N1CCN(C(=O)c2ccc(Cl)cc2)CC1)c1ccc([N+](=O)[O-])o1	4	6.6µM*	x	-16%	-34%	10
CO/N=C1/[C@H]2O[C@@H]2[C@@H](O)[C@H]2[C@H]1CCn1c(=O)n(-c3ccccc3)c(=O)n12	x	x	1%[12.9 µM]	x	x	x
COc1ccc(C(=O)COC(=O)CCc2ccccc2)cc1	-2	-12%	-3%	14%	-2%	6
Cc1ccc(CC(=O)c2ccc(Cl)cc2)cc1	68*	102%	2%	39%	8%	47*
COC(=O)CNc1cccc(C(F)(F)F)c1	2	15%	-4%	6%	-1%	-1
Nc1nc(-c2ccc(S(=O)(=O)N3CCCCC3)cc2)cs1	x	u	x	13µM*	x	x
CC(=O)C1=C(C)Nc2ncnn2C1c1ccc(O)cc1 (configuration not stated)	-6	-28%	7%	5%	6%	-4
O=C(Cc1ccc(F)cc1)N1CCC(CC2CC(c3ccc(Cl)cc3)=NO2)(C(=O)NCC2CCCCC2)CC1 (configuration not stated)	-2	u	5%	4.7µM*	23%	-2
CN(C)CC/C=C1/c2ccccc2Sc2c(O)cc(Cl)cc21	20	u	u	0.83µM*	u	-4
O=C(NCc1ccco1)c1ccc([N+](=O)[O-])o1	50	u	-16%	u	2%	12*
Cc1nc2ccccc2n1S(=O)(=O)c1cc(C(=O)O)ccc1Cl	-7	35%	-15%	0%	1%	-2
COc1ccc(C(=O)CC(=O)c2ccc(C(C)(C)C)cc2)cc1	x	75%	1%	3%	x	x
COc1ccc(NC(=O)c2cc(S(=O)(=O)N3CCCC3)oc2C)cc1	2	-14%	1%	13%	-2%	13
COC(=O)c1ccc(OCc2nc(N)nc(N3CCOCC3)n2)cc1	24	1%	5%	-27%	6%	-6
Cc1cc(C(=O)N2CCN(S(=O)(=O)c3ccccc3F)CC2)c(C)o1	11	24%	1%	-1%	4%	-1
CC(=O)Nc1ccc(S(=O)(=O)Nc2nc3ccccc3nc2N2CCc3ccccc3C2)cc1	103*	126%	16%	84%	u	47*
CCn1c(C)c(C)c2cc(C(=O)NCCCN3CCCCC3C)ccc21 (configuration not stated)	-12	-2%	x	2%	9%	-2
Cc1ccc(C2CC(=O)N3CN(c4ccc(Br)cc4)CSC3=C2C#N)o1 (configuration not stated)	24	x	u	4.7µM*	u	5
Cc1ccc(C(=O)/C=C/c2ccco2)c(O)c1	56*	97%	-5%	7%	6%	37*
COCCNC(=O)C(c1ccccc1F)N(C(=O)C(=O)NC1CCCC1)C1CCCCC1 (configuration not stated)	15	-4%	3%	12µM*	1%	2
Cc1ccc(S(=O)(=O)N2[C@@H](c3ccc(F)cc3)C(C(=O)O)=CC[C@H]2c2ccc(C(C)C)cc2)cc1	x	20%	x	39%	x	x
Cc1cccc(CN2CCC(CNC(=O)Cn3ncc4c([nH]c5ccccc54)c3=O)CC2)c1	9	u	2%	u	0%	-7
Cc1cc(NS(=O)(=O)c2ccc(NC(=O)Nc3cccc(C(F)(F)F)c3)cc2)no1	-3	15%	-6%	14%	24%	-3

Source: PubChem BioAssay
